From PubChem BioAssay AID1159506 (National Center for Advancing Translational Sciences (NCATS), 2015)
The full ranking holds about 59,000 sequences; the median of the read-out is about -0.00055, and the lowest 2% start at about -2. This is one part of a sample in which the lowest values are shown more often than they occur.

Assay: Identification of proteins required for the processing of the EWS-FLI1 nascent transcript;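 also: robust z of luciferase light less the median z of siRNAs with the same seed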
Settings: TC32 Ewing sarcoma NR0B1-luc vs CMV-luc (EWS-FLI1 target promoter against control promoter), 48 h; screened at 20 nM (by protocol)
Summary of the method: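 Genome-wide siRNA screen (Ambion v4.1, three siRNAs per gene, 20 nM final, RNAiMax) in Ewing sarcoma TC32 cells carrying NR0B1-promoter or CMV-promoter luciferase; OneGlo luciferase read 48 h post-transfection. Data normalized, z-score-MAD transformed and seed-adjusted.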

Question: With UUACAAAGAAGCACGUUCA against HOXB8 as the sequence, how does the seed-corrected z-score read?
Answer: The seed-corrected z-score was 0.191.

Question: With UCUCCGUCCACAUUUGUUG against NTRK1 as the sequence, how does the seed-corrected z-score read?
Answer: Its seed-corrected z-score is 0.0167.

Question: Which seed-corrected z-score does the source give for UUUCCGUACAUUGUGGUCC against ATP13A5 here?
Answer: The seed-corrected z-score was 0.276.

Question: With AAAGUCAUCAGCAAUUUGG against OR10G8 as the sequence, how does the seed-corrected z-score read?
Answer: Its seed-corrected z-score is -1.41.

Question: For UCCGAUGACACCAAGAGCG against REEP5, which seed-corrected z-score is on record?
Answer: The seed-corrected z-score was 0.932.

Question: With UUCCGUUUAAUUUCAACUG against BRCA2 as the sequence, how does the seed-corrected z-score read?
Answer: The seed-corrected z-score was 0.32.

Question: For UUUCUUAGGGAACCAGUUG against TAGLN2, which seed-corrected z-score is on record?
Answer: Its seed-corrected z-score is -0.282.

Question: For CAAGUCAUGCCAGCACUGG against LOC645852, which seed-corrected z-score is on record?
Answer: Its seed-corrected z-score is 0.383.

Question: Which seed-corrected z-score does the source give for UGUAGUAAUGUGAUUUUCC against CTBP2 here?
Answer: The seed-corrected z-score was 1.22.

Question: Which seed-corrected z-score does the source give for AAAGGUUCACCACAUAGCC against SORL1 here?
Answer: The seed-corrected z-score was -3.01.

Question: For UGUCAAACUGGUGCUGUUG against NAGLU, which seed-corrected z-score is on record?
Answer: Its seed-corrected z-score is -0.208.

Question: For AUGGGUAAGAUGUAUGUUG against ZFAND1, which seed-corrected z-score is on record?
Answer: The seed-corrected z-score was -0.296.

Question: Which seed-corrected z-score does the source give for UAUGUACUUCAGGCGCCUG against SLC35A2 here?
Answer: The seed-corrected z-score was 0.271.

Question: Which seed-corrected z-score does the source give for UCAAUGAUCUCGAUGAUGA against PLEC here?
Answer: Its seed-corrected z-score is -0.0712.

Question: For UCCUCCUUGUCCAUGAUGC against CDC42EP4, which seed-corrected z-score is on record?
Answer: The seed-corrected z-score was 0.732.

Question: Which seed-corrected z-score does the source give for ACAUAUAUAAGAAUAUCGG against ARL3 here?
Answer: The seed-corrected z-score was -0.177.

Question: With UCUACUUUUCACAAUGACC against GCLM as the sequence, how does the seed-corrected z-score read?
Answer: Its seed-corrected z-score is -0.666.

Question: For AAGUUGCCAAGAACAUGCU against LINC01168, which seed-corrected z-score is on record?
Answer: The seed-corrected z-score was -3.59.

Question: With UAGAGUUCCAGCUAGGGUG against CTRL as the sequence, how does the seed-corrected z-score read?
Answer: Its seed-corrected z-score is -0.507.

Question: For UGAUCUCAGUCCUCGCUGC against LINC01118, which seed-corrected z-score is on record?
Answer: The seed-corrected z-score was -0.476.

Question: With UUCCCGUUCAUUUUGCAAC against ASZ1 as the sequence, how does the seed-corrected z-score read?
Answer: The seed-corrected z-score was -0.283.

Question: Which seed-corrected z-score does the source give for UAUAUUGCUCGGUCAAGUC against RBM4 here?
Answer: The seed-corrected z-score was -0.89.

Question: With UAACGGAUGGUGUGGUUUC against BCOR as the sequence, how does the seed-corrected z-score read?
Answer: Its seed-corrected z-score is -0.0753.

Question: Which seed-corrected z-score does the source give for UAGCGGGUCUCAUCAAAGC against HGFAC here?
Answer: Its seed-corrected z-score is 1.53.

Question: Which seed-corrected z-score does the source give for UGAACUUGCACACUUGAGU against KLK7 here?
Answer: The seed-corrected z-score was 0.253.

Question: Which seed-corrected z-score does the source give for UUCCAUAGUAGUAGGAUCU against TMEM14B here?
Answer: The seed-corrected z-score was 0.134.

Question: For AUAGUUACAGAGGCAAGAG against MESTP3, which seed-corrected z-score is on record?
Answer: The seed-corrected z-score was 1.98.

Question: With UGUCAUAACAGCUCCGCGA against ELK1P1 as the sequence, how does the seed-corrected z-score read?
Answer: Its seed-corrected z-score is -0.141.

Question: For AUUGGUAGAACAAAGUUCC against PRELID3A, which seed-corrected z-score is on record?
Answer: Its seed-corrected z-score is 0.478.

Question: For UCCAGUUGUACUUCUUGCC against GFOD1, which seed-corrected z-score is on record?
Answer: Its seed-corrected z-score is -3.99.

Question: With UAGUUGUCGAUGUAAACUC against MUC2 as the sequence, how does the seed-corrected z-score read?
Answer: The seed-corrected z-score was -2.67.

Question: Which seed-corrected z-score does the source give for AAGGUGUCGAUGUCCAUGG against MSLNL here?
Answer: The seed-corrected z-score was -2.6.

Question: For UUCUUUUCCACCUCCAUAG against HDGF, which seed-corrected z-score is on record?
Answer: Its seed-corrected z-score is -12.4.

Question: Which seed-corrected z-score does the source give for UCUGAUGACUGUUUACAGC against ZNF180 here?
Answer: Its seed-corrected z-score is 0.161.

Question: Which seed-corrected z-score does the source give for AUAGGACUGACAGUGUUCA against STAC3 here?
Answer: Its seed-corrected z-score is 1.13.

Question: For UGACGUAUAUCAAUGCUCC against RRAGC, which seed-corrected z-score is on record?
Answer: Its seed-corrected z-score is -0.322.

Question: For AGCGUAGUCAGUGUAGACC against DNAH2, which seed-corrected z-score is on record?
Answer: The seed-corrected z-score was 0.323.

Question: Which seed-corrected z-score does the source give for UCAUAGUCCACGAGUUUCC against BIN2 here?
Answer: Its seed-corrected z-score is 0.142.

Question: Which seed-corrected z-score does the source give for AUAGUAAUCAUCCAGAGCA against ARHGEF35 here?
Answer: Its seed-corrected z-score is -0.685.

Question: Which seed-corrected z-score does the source give for UCUGAUCUCACGGAUGAAG against RASEF here?
Answer: The seed-corrected z-score was 0.117.

Question: For UAAUGUCAAAUUUUCCUCC against P2RX7, which seed-corrected z-score is on record?
Answer: The seed-corrected z-score was -0.332.

Question: For UAAGGUUCUCCCUCACAGC against JAKMIP2, which seed-corrected z-score is on record?
Answer: The seed-corrected z-score was -0.785.

Question: With UAAUUGUCAUUACUAAGUG against SLC17A6 as the sequence, how does the seed-corrected z-score read?
Answer: Its seed-corrected z-score is -0.508.

Question: Which seed-corrected z-score does the source give for UAUGCGUUUUGGAGAUUCC against PARP8 here?
Answer: Its seed-corrected z-score is -0.784.

Question: Which seed-corrected z-score does the source give for UCCGAGAUGAGGUAUUAGG against PPIP5K2 here?
Answer: The seed-corrected z-score was 0.207.

Question: With UGUCUGUUGAUGGCCAAGC against AMELX as the sequence, how does the seed-corrected z-score read?
Answer: Its seed-corrected z-score is 0.157.

Question: For UGCUGUAAUGAUGUACUCC against KIAA1549, which seed-corrected z-score is on record?
Answer: The seed-corrected z-score was -1.71.

Question: For UAGACUAACAUUGACUUAG against LOC150519, which seed-corrected z-score is on record?
Answer: The seed-corrected z-score was 0.00864.

Question: For UUUCGGUAGUAGGAUUUCC against RBAK, which seed-corrected z-score is on record?
Answer: The seed-corrected z-score was 0.44.

Question: Which seed-corrected z-score does the source give for UGAUGAGAUAGAGCCGUGC against TRIM56 here?
Answer: The seed-corrected z-score was -0.836.

Question: For AAAGCGAGCACUGCGGAUC against CCDC102A, which seed-corrected z-score is on record?
Answer: Its seed-corrected z-score is -0.304.

Question: Which seed-corrected z-score does the source give for UGGUUGUUAAAGGUCAUGG against HIPK2 here?
Answer: Its seed-corrected z-score is -2.07.

Question: With UUUUUAACAGAGGUCUCCA against RAB42P1 as the sequence, how does the seed-corrected z-score read?
Answer: Its seed-corrected z-score is -0.18.

Question: For UUUAGAGCGAGUGGUUAGC against PPHLN1, which seed-corrected z-score is on record?
Answer: Its seed-corrected z-score is 0.884.

Question: With AAUCUUGCAAGGUUACUAC against USP33 as the sequence, how does the seed-corrected z-score read?
Answer: The seed-corrected z-score was -1.31.

Question: For AUUGUGACUAUUAUGAGUC against MTND5P10, which seed-corrected z-score is on record?
Answer: The seed-corrected z-score was -0.792.

Question: Which seed-corrected z-score does the source give for UGGUCUUCACAUUAGAUGC against NUTM1 here?
Answer: Its seed-corrected z-score is -2.03.

Question: Which seed-corrected z-score does the source give for UCAUGAACCCGAGCUCGAG against CD37 here?
Answer: Its seed-corrected z-score is -0.195.

Question: With AAGACAAUAAUGUUGCUGC against CLDN17 as the sequence, how does the seed-corrected z-score read?
Answer: The seed-corrected z-score was -0.436.

Question: For UAAUCUGCAAGUCAAGUCU against LYSMD2, which seed-corrected z-score is on record?
Answer: Its seed-corrected z-score is -1.06.

Question: For UAUAUCAUCAAGCGUAACC against TCF20, which seed-corrected z-score is on record?
Answer: The seed-corrected z-score was -1.21.

Question: Which seed-corrected z-score does the source give for UCAGAAGUAACAGCAGAUC against FANCG here?
Answer: Its seed-corrected z-score is 0.307.

Question: Which seed-corrected z-score does the source give for AUGCUUACAAGAUCUUGUC against USP44 here?
Answer: Its seed-corrected z-score is -0.0422.

Question: Which seed-corrected z-score does the source give for UUCGUGUAGGGUGUGUAGC against OSGIN1 here?
Answer: Its seed-corrected z-score is 0.000927.

Question: Which seed-corrected z-score does the source give for AUCUCUUCCACUUCCGAGG against SMARCB1 here?
Answer: The seed-corrected z-score was -2.19.

Question: With UCCAGGUCUAGAACUUGCG against DACH1 as the sequence, how does the seed-corrected z-score read?
Answer: The seed-corrected z-score was -0.158.

Question: With UAACCUGCUCAAAAGAAUG against ACSL6 as the sequence, how does the seed-corrected z-score read?
Answer: The seed-corrected z-score was 0.714.

Question: With UUCUGCAUAAGUAGUUUUC against INIP as the sequence, how does the seed-corrected z-score read?
Answer: Its seed-corrected z-score is -2.13.

Question: Which seed-corrected z-score does the source give for UCUGUGAGCAGUUUCCACU against SOX21 here?
Answer: The seed-corrected z-score was -2.74.

Question: For UACAGGUAGGAGUUGUCCU against PRKACG, which seed-corrected z-score is on record?
Answer: The seed-corrected z-score was 0.0436.

Question: With GUUGUGACCUGUCACGAUG against CTU1 as the sequence, how does the seed-corrected z-score read?
Answer: Its seed-corrected z-score is -1.99.

Question: With UUGGAUCCAGUUGAUAACG against EPCAM as the sequence, how does the seed-corrected z-score read?
Answer: Its seed-corrected z-score is 0.867.

Question: For UAGUGUAAACAAGAAGUUG against ABHD10, which seed-corrected z-score is on record?
Answer: Its seed-corrected z-score is 0.996.

Question: For UGGUCAAUCUGUUCAAUGG against C16orf70, which seed-corrected z-score is on record?
Answer: The seed-corrected z-score was -13.9.

Question: Which seed-corrected z-score does the source give for UAAUCGUUGGGAUCCAGUC against PCDHA13 here?
Answer: The seed-corrected z-score was 0.188.

Question: With AUAGAGGUGAGGGUCAUGC against TGFBI as the sequence, how does the seed-corrected z-score read?
Answer: The seed-corrected z-score was -2.38.

Question: With UCUCAGGAUAGGAACCACC against SPRR2G as the sequence, how does the seed-corrected z-score read?
Answer: Its seed-corrected z-score is -0.114.

Question: Which seed-corrected z-score does the source give for UCCCUGGUAAAGUAUAGUC against EGFEM1P here?
Answer: Its seed-corrected z-score is -1.34.

Question: With AUAGGUUUGUGAUCCAACC against AAED1 as the sequence, how does the seed-corrected z-score read?
Answer: The seed-corrected z-score was 0.186.

Question: For UGCAGUAAACAUUUCGUUG against ADAMTS9, which seed-corrected z-score is on record?
Answer: The seed-corrected z-score was -0.75.

Question: For UAACAUACUGGUCCCAUUG against PCTP, which seed-corrected z-score is on record?
Answer: The seed-corrected z-score was -1.08.

Question: With UAUUUGUUUCACCUCACUG against DNAJC8 as the sequence, how does the seed-corrected z-score read?
Answer: The seed-corrected z-score was 1.25.

Question: Which seed-corrected z-score does the source give for UACAGUUCAUCAAUCGUCA against APOA1BP here?
Answer: Its seed-corrected z-score is 0.829.

Question: With UCAAUGUUCACCACACGGC against PLEKHH1 as the sequence, how does the seed-corrected z-score read?
Answer: The seed-corrected z-score was -2.41.

Question: Which seed-corrected z-score does the source give for AGAAGAUGAAUCACAGAGC against BAGE4 here?
Answer: Its seed-corrected z-score is -0.377.
